About 7,900 targets were measured; listed, in parts, are those with a hit and a random draw of the rest. About 0.6% of all pairs of compound and target were hits.

UniProt Q86UD3, sequence (Q86UD3 whole entry, looked up): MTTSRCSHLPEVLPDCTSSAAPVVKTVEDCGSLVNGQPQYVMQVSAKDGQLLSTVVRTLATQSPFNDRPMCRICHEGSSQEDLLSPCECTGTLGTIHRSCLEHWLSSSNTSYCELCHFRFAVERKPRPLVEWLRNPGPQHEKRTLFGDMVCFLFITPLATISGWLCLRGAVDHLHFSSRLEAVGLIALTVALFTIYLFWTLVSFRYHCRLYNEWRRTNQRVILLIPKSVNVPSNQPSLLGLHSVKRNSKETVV
UniProt Q9Y5V3, sequence (Q9Y5V3 whole entry, looked up): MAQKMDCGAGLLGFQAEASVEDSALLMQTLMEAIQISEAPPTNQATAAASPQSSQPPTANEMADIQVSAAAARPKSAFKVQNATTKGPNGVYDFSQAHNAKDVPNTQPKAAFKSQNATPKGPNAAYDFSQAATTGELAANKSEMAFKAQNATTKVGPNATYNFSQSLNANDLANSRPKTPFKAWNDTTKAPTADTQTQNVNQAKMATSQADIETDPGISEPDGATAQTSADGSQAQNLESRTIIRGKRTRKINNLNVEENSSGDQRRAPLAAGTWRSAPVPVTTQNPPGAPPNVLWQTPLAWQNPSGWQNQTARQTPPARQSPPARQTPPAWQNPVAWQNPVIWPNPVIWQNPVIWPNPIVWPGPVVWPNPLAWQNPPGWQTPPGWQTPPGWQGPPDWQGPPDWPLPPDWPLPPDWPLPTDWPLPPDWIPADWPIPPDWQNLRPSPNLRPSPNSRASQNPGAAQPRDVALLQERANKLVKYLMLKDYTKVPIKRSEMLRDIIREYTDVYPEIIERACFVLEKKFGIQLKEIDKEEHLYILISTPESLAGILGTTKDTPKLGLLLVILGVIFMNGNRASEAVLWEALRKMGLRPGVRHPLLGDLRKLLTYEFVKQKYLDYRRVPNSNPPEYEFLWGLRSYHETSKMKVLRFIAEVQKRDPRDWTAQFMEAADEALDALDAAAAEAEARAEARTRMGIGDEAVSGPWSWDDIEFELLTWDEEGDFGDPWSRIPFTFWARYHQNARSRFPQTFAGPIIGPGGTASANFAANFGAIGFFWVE
UniProt P13473, sequence (P13473 whole entry, looked up): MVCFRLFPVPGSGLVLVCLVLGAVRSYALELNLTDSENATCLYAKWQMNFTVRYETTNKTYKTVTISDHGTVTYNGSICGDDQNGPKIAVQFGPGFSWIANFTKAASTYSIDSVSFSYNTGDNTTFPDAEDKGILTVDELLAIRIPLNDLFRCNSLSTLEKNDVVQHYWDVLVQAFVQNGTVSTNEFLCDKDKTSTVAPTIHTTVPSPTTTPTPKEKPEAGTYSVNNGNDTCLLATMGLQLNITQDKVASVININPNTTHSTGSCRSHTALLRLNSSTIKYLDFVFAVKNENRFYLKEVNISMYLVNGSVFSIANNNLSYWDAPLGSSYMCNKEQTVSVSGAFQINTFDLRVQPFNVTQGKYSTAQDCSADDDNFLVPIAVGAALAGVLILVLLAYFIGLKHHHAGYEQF
UniProt Q14680, sequence (Q14680 whole entry, looked up): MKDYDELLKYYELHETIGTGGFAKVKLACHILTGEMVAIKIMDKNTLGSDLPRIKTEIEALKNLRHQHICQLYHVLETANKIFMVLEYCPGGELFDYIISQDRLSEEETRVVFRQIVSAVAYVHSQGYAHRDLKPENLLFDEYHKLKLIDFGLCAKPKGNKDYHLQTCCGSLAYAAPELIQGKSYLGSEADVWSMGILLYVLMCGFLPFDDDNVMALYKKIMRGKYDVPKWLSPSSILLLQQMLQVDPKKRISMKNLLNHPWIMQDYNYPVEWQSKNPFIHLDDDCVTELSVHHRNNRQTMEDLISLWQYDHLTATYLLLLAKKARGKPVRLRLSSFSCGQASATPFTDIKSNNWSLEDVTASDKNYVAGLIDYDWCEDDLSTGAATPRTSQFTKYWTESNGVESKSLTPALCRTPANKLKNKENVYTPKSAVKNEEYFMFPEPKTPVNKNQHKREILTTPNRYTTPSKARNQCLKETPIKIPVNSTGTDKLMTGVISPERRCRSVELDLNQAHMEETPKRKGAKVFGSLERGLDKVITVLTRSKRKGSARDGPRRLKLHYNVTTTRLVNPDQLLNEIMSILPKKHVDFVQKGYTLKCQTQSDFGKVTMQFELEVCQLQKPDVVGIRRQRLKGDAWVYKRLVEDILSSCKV
UniProt Q9UPY8, sequence (Q9UPY8 whole entry, looked up): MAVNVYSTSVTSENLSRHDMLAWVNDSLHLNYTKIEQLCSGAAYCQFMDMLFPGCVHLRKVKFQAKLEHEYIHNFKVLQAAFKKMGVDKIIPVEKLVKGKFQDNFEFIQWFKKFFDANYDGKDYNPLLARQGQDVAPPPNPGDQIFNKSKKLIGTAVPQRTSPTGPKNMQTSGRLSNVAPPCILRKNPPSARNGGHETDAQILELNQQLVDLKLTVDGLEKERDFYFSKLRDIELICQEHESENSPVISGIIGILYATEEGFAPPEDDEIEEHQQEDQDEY
UniProt Q8NHS3, sequence (Q8NHS3 whole entry, looked up): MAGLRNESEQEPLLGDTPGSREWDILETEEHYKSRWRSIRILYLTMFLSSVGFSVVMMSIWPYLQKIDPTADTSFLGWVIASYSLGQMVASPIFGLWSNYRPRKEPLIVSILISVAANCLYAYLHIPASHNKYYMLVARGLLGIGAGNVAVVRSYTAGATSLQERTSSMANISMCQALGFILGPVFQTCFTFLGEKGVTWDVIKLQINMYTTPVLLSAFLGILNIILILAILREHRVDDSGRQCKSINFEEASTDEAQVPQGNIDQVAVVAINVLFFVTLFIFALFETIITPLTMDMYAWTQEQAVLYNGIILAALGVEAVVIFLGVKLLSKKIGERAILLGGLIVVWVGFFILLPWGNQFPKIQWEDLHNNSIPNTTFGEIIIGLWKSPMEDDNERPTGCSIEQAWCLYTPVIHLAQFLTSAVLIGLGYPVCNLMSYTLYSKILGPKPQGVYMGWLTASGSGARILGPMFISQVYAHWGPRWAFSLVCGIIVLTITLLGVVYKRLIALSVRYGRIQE
UniProt Q9BQD3, sequence (Q9BQD3 whole entry, looked up): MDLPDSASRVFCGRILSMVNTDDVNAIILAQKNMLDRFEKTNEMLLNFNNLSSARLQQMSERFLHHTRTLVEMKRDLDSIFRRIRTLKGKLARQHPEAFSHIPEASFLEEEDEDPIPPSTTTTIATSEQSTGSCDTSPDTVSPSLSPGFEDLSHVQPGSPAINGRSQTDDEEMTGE
UniProt P28290, sequence (P28290 whole entry, looked up): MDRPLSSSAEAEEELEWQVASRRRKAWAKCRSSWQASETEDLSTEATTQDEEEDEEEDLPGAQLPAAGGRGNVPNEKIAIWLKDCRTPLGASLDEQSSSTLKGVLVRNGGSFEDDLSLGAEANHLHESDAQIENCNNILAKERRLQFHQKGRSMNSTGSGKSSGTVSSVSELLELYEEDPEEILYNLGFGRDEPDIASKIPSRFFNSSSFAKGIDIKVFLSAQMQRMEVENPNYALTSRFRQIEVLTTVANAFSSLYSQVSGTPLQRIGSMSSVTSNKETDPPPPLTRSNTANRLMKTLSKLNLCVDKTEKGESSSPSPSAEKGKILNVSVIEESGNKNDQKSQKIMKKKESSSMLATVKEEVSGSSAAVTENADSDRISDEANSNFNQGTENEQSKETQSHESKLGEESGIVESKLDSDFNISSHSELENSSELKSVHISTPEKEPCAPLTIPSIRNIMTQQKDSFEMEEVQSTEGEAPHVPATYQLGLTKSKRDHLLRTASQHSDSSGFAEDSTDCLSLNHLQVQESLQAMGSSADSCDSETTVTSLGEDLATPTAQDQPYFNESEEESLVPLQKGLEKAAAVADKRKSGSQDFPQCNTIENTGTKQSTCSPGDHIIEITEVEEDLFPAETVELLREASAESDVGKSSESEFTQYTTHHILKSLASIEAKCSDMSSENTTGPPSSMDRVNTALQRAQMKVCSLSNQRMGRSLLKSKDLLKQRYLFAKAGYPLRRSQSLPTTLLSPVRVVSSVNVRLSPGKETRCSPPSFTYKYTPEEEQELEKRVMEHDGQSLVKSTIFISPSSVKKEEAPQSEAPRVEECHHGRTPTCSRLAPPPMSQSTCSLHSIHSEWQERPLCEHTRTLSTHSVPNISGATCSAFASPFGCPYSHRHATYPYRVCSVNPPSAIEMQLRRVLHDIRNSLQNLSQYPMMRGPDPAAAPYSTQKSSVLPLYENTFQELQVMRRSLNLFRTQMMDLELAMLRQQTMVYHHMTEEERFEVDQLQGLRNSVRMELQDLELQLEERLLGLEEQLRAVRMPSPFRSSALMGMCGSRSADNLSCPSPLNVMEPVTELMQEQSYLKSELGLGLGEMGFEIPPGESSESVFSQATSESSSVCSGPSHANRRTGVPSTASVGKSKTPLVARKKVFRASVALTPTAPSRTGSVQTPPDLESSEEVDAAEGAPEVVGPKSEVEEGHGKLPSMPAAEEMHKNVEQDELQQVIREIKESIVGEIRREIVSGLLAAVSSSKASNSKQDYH
UniProt Q8TDD5, sequence (Q8TDD5 whole entry, looked up): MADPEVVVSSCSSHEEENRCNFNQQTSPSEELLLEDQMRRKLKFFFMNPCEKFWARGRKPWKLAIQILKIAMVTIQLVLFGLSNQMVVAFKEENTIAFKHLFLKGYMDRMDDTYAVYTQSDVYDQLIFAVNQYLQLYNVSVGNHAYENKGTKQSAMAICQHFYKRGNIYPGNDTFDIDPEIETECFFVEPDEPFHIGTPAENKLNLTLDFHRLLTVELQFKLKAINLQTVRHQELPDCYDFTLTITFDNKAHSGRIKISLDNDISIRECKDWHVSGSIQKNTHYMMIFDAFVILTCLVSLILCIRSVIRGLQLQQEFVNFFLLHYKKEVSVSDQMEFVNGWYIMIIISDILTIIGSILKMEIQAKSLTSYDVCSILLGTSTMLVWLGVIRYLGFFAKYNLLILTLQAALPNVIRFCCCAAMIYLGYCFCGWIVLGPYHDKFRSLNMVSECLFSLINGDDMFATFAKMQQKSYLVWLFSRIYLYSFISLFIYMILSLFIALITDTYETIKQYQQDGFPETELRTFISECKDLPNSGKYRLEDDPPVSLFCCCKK

Compound in one experiment: CC[C@@H]1C(=O)N(C)c2cnc(Nc3ccc(C(=O)N[C@H]4CC[C@H](N5CCN(CC6CC6)CC5)CC4)cc3OC)nc2N1C(C)C [volasertib]
Description: log2 fold change, soluble protein after heating vs DMSO (PISA); higher = thermal stabilisation; K562 cells, 10 uM, 30 min; active = over 0.2 and 3.5 SD of the protein, either way, in both replicates (recomputed). The method, boiled down: (§1)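 K562 cells at 2×10^6 cells/mL were treated with 10 μM compound for 30 min. Aliquots were heated for 3 min across 48°C-58°C, pooled, and extracted in PBS with 0.5% NP-40 at 4°C; soluble protein was the supernatant after 21,000xg for 90 min. Soluble protein was quantified by TMTpro 16plex LC-MS/MS with channel sums equalised, and reported as log2 fold change in thermal stability against DMSO controls, with values from duplicates.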
As for KXD1 (UniProt Q9BQD3), the log2 fold change was -0.035 (inactive).
Still for that read-out and setting: the value for ITPRID2 (UniProt P28290) was -0.373 (inactive); that for LSR isoform 3 (UniProt Q86X29) was -0.096 (inactive); that for MARCHF3 (UniProt Q86UD3) was 0.011 (inactive).
Consider IKZF1 (UniProt R9R4D9), for which the log2 fold change is 0.085 (inactive).
Take MAGED1 isoform 2 (UniProt Q9Y5V3): the log2 fold change is -0.306 (inactive).
The same measure, in the same setting: then MAPRE3 isoform 2 (UniProt Q9UPY8), with 0.165 (inactive); and MBLAC1 (UniProt A4D2B0), with 0.148 (inactive).
With KIZ (UniProt Q2M2Z5), the log2 fold change is 0.262 (inactive).
Still for that read-out and setting: the value for MAP4K2 (UniProt Q12851) was -0.093 (inactive); that for LAMP2 isoform 2 (UniProt P13473) was -0.081 (inactive).
Take MAGEA8 (UniProt P43361): the log2 fold change is -0.386 (inactive).
With ING5 (UniProt Q8WYH8), the log2 fold change was -1.47 (active).
The same measure, in the same setting: the value for MED29 (UniProt Q9NX70) was -0.115 (inactive); that for MFSD8 (UniProt Q8NHS3) was 0.032 (inactive).
On to MELK (UniProt Q14680), for which the log2 fold change is -1.41 (active).
On the same count and under the same terms, the value for MCOLN3 (UniProt Q8TDD5) was -0.136 (inactive); that for MGRN1 isoform 2 (UniProt O60291) was -0.115 (inactive).

Compound in another experiment: CC[C@H](C)N1C=C(C2=C(C=C(C=C21)C3=CN=C(C=C3)N4CCNCC4)C(=O)NCC5=C(C=C(NC5=O)C)C)C
The description is as above. The method, boiled down:
as §1
In the case of MARCHF3 (UniProt Q86UD3), the log2 fold change is 0.018 (inactive).
Still for that read-out and setting: the value for MAGED1 isoform 2 (UniProt Q9Y5V3) was -0.01 (inactive); that for MAP4K4 isoform 6 (UniProt O95819) was 0.109 (inactive); that for MAPRE3 isoform 2 (UniProt Q9UPY8) was 0.04 (inactive).
LOX (UniProt P28300): the log2 fold change is -0.191 (inactive).
The same measure, in the same setting: then MAP4K2 (UniProt Q12851), with 0.298 (inactive); and LAMP2 isoform 2 (UniProt P13473), with -0.078 (inactive).
Same read-out and setting: then MAGEA8 (UniProt P43361), with -0.075 (inactive); and MED29 (UniProt Q9NX70), with 0.055 (inactive).
Still for that read-out and setting: then ILF3 (UniProt Q12906), with 0.144 (inactive).
MELK (UniProt Q14680): the log2 fold change is 0.334 (inactive).
Same read-out and setting: then MCOLN3 (UniProt Q8TDD5), with -0.071 (inactive).

Compound in the next experiment: CC[C@H](C)[C@@H](C(=O)N[C@@H]([C@@H](C)O)C(=O)N[C@@H](CC(C)C)C(=O)[C@]1(CO1)C)NC(=O)[C@H]([C@@H](C)CC)N(C)C(=O)C [epoxomicin]
The description is as above. Summed up: as §1
KXD1 (UniProt Q9BQD3): the log2 fold change was -0.077 (inactive).
On the same count and under the same terms, the value for ITPRID2 (UniProt P28290) was -0.109 (inactive); that for MARCHF3 (UniProt Q86UD3) was 0.036 (inactive).
On the same count and under the same terms, then LRRFIP1 isoform 4 (UniProt Q32MZ4), with -0.113 (inactive).
Same read-out and setting: then MAGED1 isoform 2 (UniProt Q9Y5V3), with -0.053 (inactive).
On to LGALS8 isoform 2 (UniProt O00214), for which the log2 fold change was -0.05 (inactive).
Turning to MFAP3 (UniProt P55082), the log2 fold change is -0.054 (inactive).
Same read-out and setting: the value for LEPROT (UniProt O15243) was 0.129 (inactive); that for LAMP2 isoform 2 (UniProt P13473) was -0.016 (inactive).
In the case of MAPK7 (UniProt Q13164), the log2 fold change is 0.093 (inactive).
For LSR (UniProt M0QZL9), the log2 fold change was 0.076 (inactive).
Still for that read-out and setting: the value for MFSD8 (UniProt Q8NHS3) was -0.021 (inactive).
For the target ILF3 (UniProt Q12906), the log2 fold change was 0.004 (inactive).
In the case of MELK (UniProt Q14680), the log2 fold change is 0.077 (inactive).

These data come from the supplement of paper PMC10849652.
